Consider 7 compounds from PubChem BioAssay (Tox21).

Experiment [1] can be described thus: qHTS assay to identify small molecule agonists of the estrogen receptor alpha (ER-alpha) signaling pathway in the presence of an antagonist - cell viability counter screen (AID 1259386).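 Note: series mostly up to about 92 µM; cells exposed to compounds for 22 h at 37 °C before the viability read; nearly all actives have a fitted effect of over 30% in size.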 The gist of the method: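 Cell viability in VM7Luc4E2 cells (endogenous full-length ER-alpha) measured by CellTiter-Fluor fluorescence in the same wells as the luciferase screen. Cells pre-cultured 5 days in charcoal-stripped serum, then treated 22 h with compounds at 15 concentrations plus 10.0nM ICI-182,780.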
(Quantitative high-throughput screening tests each substance at several concentrations.)

The target in experiment [2] is Progesterone receptor (Homo sapiens) (UniProt P06401). As to the kind of experiment: qHTS assay to identify small molecule agonists of the progesterone receptor (PR) signaling pathway (AID 1346784; calls by dose curve; note: nearly all actives have a fitted effect of over 30% in size). The gist of the method: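 Reporter assay, GripTite PR-UAS-bla HEK 293T cells: 16 hr exposure to DMSO-dissolved compounds at 37C, 5% CO2, in steroid-depleted (2% charcoal-stripped FBS) medium; beta-lactamase measured by FRET fluorescence.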

Experiment [3] shares this target. Briefly: qHTS assay to identify small molecule antagonists of the progesterone receptor (PR) signaling pathway (AID 1346795; active = well fitted inhibition curve with a large enough effect in the signal ratio in the repeat runs, not every such curve was filed as active; the % refers to the signal ratio). The method in brief:
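Stimulus R5020 at 1 nM final; cells HEK293T PR-UAS-bla; medium with 2% charcoal-stripped FBS; compound exposure 16 hr at 37C, 5% CO2; detection by FRET beta-lactamase substrate, 2 hr, room temperature.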

A short description of experiment [4]: qHTS assay to identify small molecule antagonists of the progesterone receptor (PR) signaling pathway - cell viability counter screen (AID 1346798). Note: series mostly up to about 92 µM; nearly all actives have a fitted effect of over 50% in size. The gist of the method:
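In the same plates used for the beta-lactamase readout, cell viability of compound- and R5020-treated PR-UAS-bla HEK293T cells (16 hr, 37C) was assessed by CellTiter-Glo luminescence.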

A short description of experiment [5]: qHTS assay to identify small molecule agonists of the progesterone receptor (PR) signaling pathway - cell viability counter screen (AID 1346799; calls by dose curve; note: nearly all actives have a fitted effect of over 45% in size). The gist of the method:
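Multiplexed viability read: CellTiter-Glo luminescence, 30 min RT, following LiveBLAzer FRET measurement on PR-UAS-bla HEK293T cells exposed to compounds 16 hr.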

The nature of experiment [6]: qHTS assay to identify small molecule antagonists of the TGF-beta/Smad signaling pathway - cell viability counter screen (AID 1346824). Note: nearly all actives have a fitted effect of over 50% in size. The gist of the method:
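Cytotoxicity counter-screen run in the same wells as the beta-lactamase Smad reporter read: CellTiter-Glo luminescence after 30 min at room temperature. HEK 293T SBE-bla cells had 5 hr compound exposure at 37 C with TGF-beta1 (0.25 ng/mL stock).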

A short description of experiment [7]: qHTS assay to identify small molecule agonists of the TGF-beta/Smad signaling pathway - cell viability counter screen (AID 1346829). Note: top concentration of the series differs between compounds; nearly all actives have a fitted effect of over 45% in size. The gist of the method: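 Compound-treated SBE-bla HEK 293T cells (5 hr, 37 C) were assessed for viability with CellTiter-Glo in parallel with the reporter read.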
Experiment [8] in a line: qHTS assay to identify small molecule agonists of the TGF-beta/Smad signaling pathway (AID 1346859; active = well fitted activation curve with a large enough effect in the signal ratio in the repeat runs, not every such curve was filed as active; the % refers to the signal ratio; note: series mostly up to about 77 µM). The method in brief: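 Screening used HEK 293T SBE-bla cells at 4,000/well. Test agents: 5 hr, 37 C. Detection: FRET substrate, 2 hr RT, then excitation 405 nm with emissions at 460 and 530 nm.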
Experiment [9] concerns the target Thyrotropin-releasing hormone receptor (Homo sapiens) (UniProt P34981). Briefly: qHTS assay to identify small molecule antagonists of the thyrotropin-releasing hormone receptor (TRHR) signaling pathway (AID 1346877; active = well fitted inhibition curve with a large enough effect in the repeat runs, not every such curve was filed as active; note: series mostly up to about 51 µM). The gist of the method:
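TRHR-expressing HEK293 cells loaded with calcium dye for 2 h at 37 C; compounds pre-incubated 5 min at room temperature before TRH challenge at 1 nM final. Intracellular calcium fluorescence read kinetically for 3 min; 15 concentrations in triplicate.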

Experiment [10] has the same target. As to the kind of experiment: qHTS assay to identify small molecule agonists of the thyrotropin-releasing hormone receptor (TRHR) signaling pathway (AID 1346891; calls by dose curve; note: potency is the fitted concentration of half-maximal effect; for activation: series mostly up to about 58 µM). The method in brief:
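Readout was intracellular calcium fluorescence in TRHR-Hek293 cells. Cells were incubated 18 h, dye-loaded 2 h at 37 °C, and treated with compound in agonist mode.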

Experiment [11] can be described thus: Human pregnane X receptor (PXR) small molecule agonists, qHTS cell viability counter screen (AID 1346977). Note: nearly all actives have a fitted effect of over 50% in size. The gist of the method:
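In each well, the PXR reporter HepG2 line was checked for viability: CellTiter-Fluor reagent added 23hr post-dosing, fluorescence read after 1hr incubation at 37C.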

Experiment [12] can be described thus: Caspase-3/7 induction in HepG2 cells by small molecules, qHTS assay (AID 1346978). Note: nearly all actives have a fitted effect of over 15% in size. The method in brief:
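Caspase-3/7 induction was measured by Caspase-Glo 3/7 luminescence (30 min, room temperature) after a 17 hr compound exposure of wild-type HepG2 cells seeded at 2,000 per well and pre-incubated 5 hr.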

The nature of experiment [13]: Caspase-3/7 induction in CHO-K1 cells by small molecules, qHTS cell viability counter screen (AID 1346979). Note: nearly all actives have a fitted effect of over 35% in size. The gist of the method: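 Following a 5hr settling period, CHO-K1 cells at 1,500 per well received DMSO-dissolved compounds. Cell viability was quantified 16hr later by CellTiter-Fluor fluorescence, measured after 1hr with reagent at 37C.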
Experiment [14] in a line: Caspase-3/7 induction in CHO-K1 cells by small molecules, qHTS assay (AID 1346980). Note: nearly all actives have a fitted effect of over 15% in size. The method in brief: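 Luminescent Caspase-Glo 3/7 read (30min, room temperature) quantified apoptosis induction. Cells were wild-type CHO-K1, treated with compound for 17hr at 37 C and 5% CO2.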
Experiment [15] can be described thus: Caspase-3/7 induction in HepG2 cells by small molecules, qHTS cell viability counter screen (AID 1346981). Note: series mostly up to about 92 µM; nearly all actives have a fitted effect of over 30% in size. The method in brief: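 Wild-type HepG2 cells, 2,000/well, settled 5 hr at 37 C, 5% CO2 before compound addition. Viability read by CellTiter-Fluor fluorescence, reagent added after 16 hr compound exposure, then 1 hr at 37C, in the same wells as the caspase read.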

In experiment [16] the target is Nuclear receptor subfamily 1 group I member 2 (Homo sapiens) (UniProt O75469). As to the kind of experiment: Human pregnane X receptor (PXR) small molecule agonists, qHTS assay (AID 1346982). Note: nearly all actives have a fitted effect of over 35% in size. Note: potency is the fitted concentration of half-maximal effect. The gist of the method:
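PXR-Luc HepG2 reporter cells (CYP3A4-driven luciferase) in 5% charcoal-stripped FBS medium, plated 5 h before compound addition, then treated 24 h at 37C. Luciferase read by ONE-Glo luminescence after 30 min at room temperature.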

The target in experiment [17] is Cytochrome P450 2D6 (Homo sapiens) (UniProt P10635). As to the kind of experiment: Cytochrome P450 Family 2 Subfamily D Member 6 (CYP2D6) small molecule antagonists: luciferase reporter qHTS assay (AID 1671196). Note: nearly all actives have a fitted effect of over 50% in size. Note: potency is the fitted concentration of half-maximal effect. The gist of the method:
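Cell-free P450-Glo system: CYP2D6 with proluciferin substrate was pre-incubated with compound for 10 min, then reacted with NADPH regeneration for 1 h at room temperature. Luciferin product was detected after 20 min, and data were reported as relative luminescence units.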
For orientation: In a reporter assay the amount or activity of a reporter protein is the signal.

The target in experiment [18] is Nuclear receptor subfamily 1 group I member 2 (Rattus norvegicus) (UniProt Q9R1A7). As to the kind of experiment: Rat pregnane X receptor (rPXR) activation by small molecules, qHTS assay (AID 1346983). Note: nearly all actives have a fitted effect of over 20% in size. To be noted: rPXR luciferase reporter cells, One-Glo luminescence, 24 h; max activation: stronger effect = higher value. The gist of the method:
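Luminescent readout (One-Glo luciferase, 30 min room temperature) followed 24 hr compound treatment at 37 C of rPXR cells plated 2,000 per well and preincubated 5hr; qHTS format with compounds delivered in DMSO.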

The target in experiment [19] is Nuclear receptor subfamily 1 group I member 2 (Homo sapiens) (UniProt O75469). As to the kind of experiment: CYP3A4 induction through human pregnane X receptor (PXR) by small molecules, qHTS assay (AID 1346984). Note: nearly all actives have a fitted effect of over 40% in size. The gist of the method: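 DPX-2 HepG2 cells carrying a PXR response element and CYP3A4-promoter luciferase construct, treated with compounds 24 hr at 37C. Then P450-Glo CYP3A4 Luciferin-IPA substrate (3uM final) for 3 hr at 37C, One-Glo added, luminescence read.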

Experiment [20] shares this target. Briefly: Human pregnane X receptor (PXR) activation by small molecules, qHTS assay (AID 1346985). Note: nearly all actives have a fitted effect of over 40% in size. The method in brief:
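DPX-2 cells (HepG2 co-transfected with a PXR response element and a CYP3A4-promoter luciferase construct) were seeded at 2,000 per well, rested 5 hr at 37C, then exposed to DMSO-dissolved compounds for 24 hr. Activation was read as luciferase luminescence.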

Values joined by “and” are separate entries in the source; they are usually repeats but may differ in a detail not shown here. Equal entries are not always repeated. Inconclusive results are not listed. The source holds several records for some structures; these can differ, active in one and inactive in another. Active and inactive are the calls of the source. Unless noted, calls come from the whole dose curve; as a rule, active = well fitted curve in the direction sought with a large enough effect in the repeat runs; inconclusive = weak or mixed curves; inactive = no such curve, though single readings can be large; an effect the other way counts as inactive or inconclusive.
% is set by controls: 0 for no effect and ±100 for the full control effect.

Sequence of Nuclear receptor subfamily 1 group I member 2 (Rattus norvegicus) (Q9R1A7 whole entry, looked up): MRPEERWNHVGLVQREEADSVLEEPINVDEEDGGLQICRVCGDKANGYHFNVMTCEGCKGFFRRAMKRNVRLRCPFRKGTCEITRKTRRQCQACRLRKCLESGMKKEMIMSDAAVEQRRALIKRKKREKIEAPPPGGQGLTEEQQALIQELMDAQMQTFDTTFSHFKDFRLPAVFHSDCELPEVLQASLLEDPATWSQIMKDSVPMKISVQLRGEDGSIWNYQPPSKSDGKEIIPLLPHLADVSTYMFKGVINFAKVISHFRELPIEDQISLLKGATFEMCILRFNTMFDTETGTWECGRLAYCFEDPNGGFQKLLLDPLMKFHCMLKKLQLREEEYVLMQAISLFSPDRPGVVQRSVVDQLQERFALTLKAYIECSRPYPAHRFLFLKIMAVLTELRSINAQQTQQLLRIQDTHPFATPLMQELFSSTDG
Sequence of Thyrotropin-releasing hormone receptor (Homo sapiens) (P34981 whole entry, looked up): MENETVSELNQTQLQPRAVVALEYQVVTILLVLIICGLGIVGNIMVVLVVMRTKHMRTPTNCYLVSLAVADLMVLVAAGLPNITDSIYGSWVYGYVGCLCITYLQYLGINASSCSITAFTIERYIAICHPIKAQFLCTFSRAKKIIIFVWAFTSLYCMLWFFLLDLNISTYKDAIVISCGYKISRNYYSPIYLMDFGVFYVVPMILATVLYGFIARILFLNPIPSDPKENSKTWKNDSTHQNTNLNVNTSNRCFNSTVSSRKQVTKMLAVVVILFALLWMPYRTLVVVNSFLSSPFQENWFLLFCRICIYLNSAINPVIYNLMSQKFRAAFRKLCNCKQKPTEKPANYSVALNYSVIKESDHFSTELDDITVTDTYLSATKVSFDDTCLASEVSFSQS
Sequence of Cytochrome P450 2D6 (Homo sapiens) (P10635 whole entry, looked up): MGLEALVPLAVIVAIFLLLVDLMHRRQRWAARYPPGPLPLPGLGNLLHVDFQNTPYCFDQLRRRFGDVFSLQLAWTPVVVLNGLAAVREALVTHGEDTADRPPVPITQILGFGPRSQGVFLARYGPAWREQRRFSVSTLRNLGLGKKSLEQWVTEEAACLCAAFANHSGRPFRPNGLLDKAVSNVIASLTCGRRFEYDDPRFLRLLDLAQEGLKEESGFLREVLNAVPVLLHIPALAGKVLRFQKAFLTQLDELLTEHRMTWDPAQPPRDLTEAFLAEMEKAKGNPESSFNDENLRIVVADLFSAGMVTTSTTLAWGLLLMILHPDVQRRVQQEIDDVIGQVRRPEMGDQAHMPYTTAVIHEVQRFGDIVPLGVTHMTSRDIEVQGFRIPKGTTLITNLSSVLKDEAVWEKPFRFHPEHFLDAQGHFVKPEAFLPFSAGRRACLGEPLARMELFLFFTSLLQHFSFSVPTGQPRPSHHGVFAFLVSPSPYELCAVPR
Sequence of Progesterone receptor (Homo sapiens) (P06401 whole entry, looked up): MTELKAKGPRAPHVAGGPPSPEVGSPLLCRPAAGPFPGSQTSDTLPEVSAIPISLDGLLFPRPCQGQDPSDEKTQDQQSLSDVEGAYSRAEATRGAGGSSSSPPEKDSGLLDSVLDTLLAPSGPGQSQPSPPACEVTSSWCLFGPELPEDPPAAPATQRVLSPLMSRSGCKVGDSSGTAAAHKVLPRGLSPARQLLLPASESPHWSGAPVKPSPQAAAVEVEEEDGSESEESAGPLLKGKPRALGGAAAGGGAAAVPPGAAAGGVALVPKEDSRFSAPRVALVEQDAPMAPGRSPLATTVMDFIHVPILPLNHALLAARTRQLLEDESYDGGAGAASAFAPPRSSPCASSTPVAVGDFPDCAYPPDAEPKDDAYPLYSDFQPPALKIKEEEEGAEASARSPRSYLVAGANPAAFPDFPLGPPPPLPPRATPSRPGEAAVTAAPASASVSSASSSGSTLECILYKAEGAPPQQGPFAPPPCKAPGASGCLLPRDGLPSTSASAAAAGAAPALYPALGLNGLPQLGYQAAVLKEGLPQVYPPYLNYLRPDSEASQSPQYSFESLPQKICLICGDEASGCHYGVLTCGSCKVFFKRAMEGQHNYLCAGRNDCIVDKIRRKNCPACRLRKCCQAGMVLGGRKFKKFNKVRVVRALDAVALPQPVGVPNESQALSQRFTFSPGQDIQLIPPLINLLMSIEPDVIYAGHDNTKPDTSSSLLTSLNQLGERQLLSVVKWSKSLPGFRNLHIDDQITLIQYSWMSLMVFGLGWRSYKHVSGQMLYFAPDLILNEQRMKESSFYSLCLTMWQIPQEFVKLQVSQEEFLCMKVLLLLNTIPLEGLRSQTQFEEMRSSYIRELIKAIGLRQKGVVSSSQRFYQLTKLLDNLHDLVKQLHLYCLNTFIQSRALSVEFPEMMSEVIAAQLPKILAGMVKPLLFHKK
Sequence of Nuclear receptor subfamily 1 group I member 2 (Homo sapiens) (O75469 whole entry, looked up): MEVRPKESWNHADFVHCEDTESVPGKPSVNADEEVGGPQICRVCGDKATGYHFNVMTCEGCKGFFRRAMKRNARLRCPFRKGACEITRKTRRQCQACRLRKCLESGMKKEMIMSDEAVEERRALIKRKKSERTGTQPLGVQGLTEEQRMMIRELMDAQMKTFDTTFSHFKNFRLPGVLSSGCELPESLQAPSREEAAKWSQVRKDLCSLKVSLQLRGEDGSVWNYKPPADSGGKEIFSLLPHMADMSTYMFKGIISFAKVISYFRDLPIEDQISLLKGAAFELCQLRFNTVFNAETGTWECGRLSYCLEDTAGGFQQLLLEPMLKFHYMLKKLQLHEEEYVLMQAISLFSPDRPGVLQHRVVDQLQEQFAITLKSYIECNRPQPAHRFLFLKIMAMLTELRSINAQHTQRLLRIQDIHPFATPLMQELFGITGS

For the compound `CC(=O)CCC(C)C`, the Potency entry in experiment [1], in experiment [2], in experiment [3], in [4], in [5] and in experiment [6] was “inactive” each time. Further, the Potency result in experiment [7], in experiment [11], in experiment [12], in experiment [13], in experiment [15] and in experiment [16] was “inactive” each time. In experiment [17], the Potency entry was “inactive”. For the same compound, the compound was called inactive in experiment [8], in experiment [9] and in experiment [14]. Moreover, in experiment [10], the Potency result is “inactive and 17.4 µM (active)”.

For the compound `NC(=O)NO`, the Potency result in experiment [1], in experiment [2], in experiment [3], in experiment [4], in experiment [5] and in [6] was “inactive” throughout. In addition, the Potency result in [7], in [10], in [11], in experiment [13] and in experiment [15] was “inactive” each time. In addition, the compound was classed as inactive in experiment [8], in [9] and in [14].

In the case of `NC(=O)N1c2ccccc2C=Cc2ccccc21`, the Potency entry in experiment [1], in [2], in experiment [3], in [4], in experiment [5] and in experiment [6] was “inactive” in each case. Besides, the Potency entry in experiment [7], in [10], in experiment [11], in experiment [12], in experiment [13] and in experiment [15] was “inactive” each time. Moreover, the result in [8], in experiment [9] and in experiment [14] was inactive. Moreover, the Potency in [16] is 54.2 µM (active) and inactive; in [17], 1.99 µM (active) and inactive.

With `CCOC(=O)C(C)(C)Oc1ccc(Cl)cc1`, the Potency result in experiment [1], in experiment [2], in experiment [3], in experiment [4], in experiment [5] and in [6] was “inactive” each time. Further, the Potency result in [7], in experiment [10], in experiment [11], in [12], in [13] and in experiment [15] was “inactive” each time. The Potency entry in [16] was “inactive”. For the same compound, the call in [8] and in experiment [14] was inactive.

For the compound `CCCCNC(=O)NS(=O)(=O)c1ccc(N)cc1`, the Potency entry in [1], in [2], in experiment [3], in experiment [4], in [5] and in [6] was “inactive” throughout. Also, the Potency entry in [7], in [10], in [11], in experiment [13], in [15] and in [16] was “inactive” each time. The Potency entry in experiment [19], in [20] and in [17] was “inactive” throughout. The compound was classed as inactive in [8], in [9] and in [14]. Further, in experiment [18], the max activation is -2.23% (inactive).

Turning to `NC(=O)c1ccc([N+](=O)[O-])cc1Cl`, the Potency result in experiment [1], in experiment [2], in experiment [3], in [4], in experiment [5] and in experiment [6] was “inactive” in each case. In addition, the Potency result in experiment [7], in experiment [10], in [11], in experiment [12], in experiment [13] and in experiment [15] was “inactive” in each case. Also, the Potency result in [16], in experiment [19], in experiment [20] and in experiment [17] was “inactive” in each case. In addition, the call in [8], in experiment [9] and in [14] was inactive. Further, in experiment [18], the max activation was 2.53% (inactive).

Take `CCN(CC)CCOC(=O)c1ccc(N)cc1`: the Potency entry in experiment [1], in [2], in experiment [3], in experiment [4], in experiment [5] and in [6] was “inactive” in each case. Besides, the Potency entry in experiment [7], in experiment [10], in experiment [11], in [12], in experiment [13] and in experiment [15] was “inactive” in each case. Further, the Potency result in [16], in [19] and in experiment [20] was “inactive” throughout. Also, the call in [8], in [9] and in [14] was inactive. For the same compound, in [18], the max activation was -0.318% (inactive). Also, the Potency in experiment [17] is 5.95 µM (active) and 15.5 µM (active).
